Our source for the CPE inhibition values is PubChem BioAssay AID540333 (Southern Research Specialized Biocontainment Screening …, 2011).

Screen size: about 10,000 compounds; about 320 (3.2%) were called active. No stated cut-off is given here; in the data, active means CPE inhibition mostly above about 9.1% (no sharp cut-off); inactive means mostly below about 7.2%. The entries come from a sample that favours actives as a whole.

The assay is described as follows: Dengue virus cytopathic effect inhibitors, cell-based, CPE readout, HTS (AID 540333). As to conditions: Dengue virus CPE inhibition in host cells, at 20 µM; stronger effect = higher value.
As to `Cc1cc(/C=N\NC(=O)CC(=O)NC2CCCCC2)c(C)n1-c1cccc(Cl)c1Cl`, the CPE inhibition is 22.7% (active).

Take `COc1ccc(C)cc1NC(=O)c1cc2c(s1)CCC2`: the CPE inhibition result is “inactive”.

For the compound `CCCCCCSc1ccc([C@@H]2[C@@H]3C(=O)N(CC)C(=O)[C@@H]3[C@]3(C(=O)OC)CCCCN23)cc1`, the CPE inhibition was 16.4% (active).

Turning to `Cc1ccccc1NC(=O)CSC1=NCCN1`, the CPE inhibition result was “inactive”.

As to `COc1ccc(/C=C/C(=O)c2cc(F)ccc2OC(=O)c2ccccc2C)cc1OC`, the CPE inhibition result was “inactive”.

As for `O=C(CSc1nc2ccccc2s1)Nc1cc(S(=O)(=O)N2CCOCC2)ccc1O`, the CPE inhibition entry was “inactive”.

Consider `CC(C)(C)N1C(=O)[C@H]2[C@@H](c3ccc(Br)cc3)N3C(=O)N(c4ccccc4)C(=O)[C@@]3(C)[C@H]2C1=O`, for which the CPE inhibition was 2.17% (inactive).

Turning to `CC(=O)N1c2ccccc2[C@H](C)[C@H]1C`, the CPE inhibition entry was “inactive”.

Consider `CCOC(=O)[C@@H]1[C@H]2COc3cc(OC)ccc3[C@H]2N2C(=O)N(c3ccc(F)cc3)C(=O)[C@@]12C`, for which the CPE inhibition is 2.49% (inactive).

Turning to `NS(=O)(=O)c1ccc(NC(=S)N2CCN(c3ccccc3)CC2)cc1`, the CPE inhibition was 0.43% (inactive).

Regarding `NC(=O)CC[C@H](NC(=O)OCc1ccccc1)C(=O)OCc1ccc(Cl)cc1`, the CPE inhibition is 0.15% (inactive).

As for `O=C(NNc1ccccc1Cl)C(O)(c1cccc(C(F)(F)F)c1)c1cccc(C(F)(F)F)c1`, the CPE inhibition was 20.4% (active).

With `Cc1ccc(-c2csc(NC(CO)c3nc4ccccc4n3CCOCCO)n2)cc1` (stereo not drawn), the CPE inhibition is 0.615% (inactive).

Turning to `O=C(NNc1nc(-c2ccc(Cl)cc2)cs1)c1ccco1`, the CPE inhibition entry was “inactive”.

Consider `C/C(=N\NC(=O)CNc1cccc(C(F)(F)F)c1)c1ccc(Br)cc1`, for which the CPE inhibition was 3.77% (inactive).

With `CN(c1ccccc1)S(=O)(=O)c1cccc(NC(=O)CSc2ncc(C(F)(F)F)cc2Cl)c1`, the CPE inhibition is 22.4% (active).

As for `CC(C)(C)OC(=O)N1CCC(NC(=O)c2ncn(Cc3ccccc3)c2C(=O)NC2CCN(C(=O)OC(C)(C)C)CC2)CC1`, the CPE inhibition was 39.3% (active).

In the case of `NC(=O)CC(NC(=O)Cc1cccc2ccccc12)c1ccc(NCc2ccccc2)c([N+](=O)[O-])c1` (stereo not drawn), the CPE inhibition is 2.03% (inactive).

With `Cc1ccc(-c2[nH]nc3c2C(C)C(C#N)=C(N)O3)cc1` (stereo not drawn), the CPE inhibition entry is “inactive”.

As to `O=C(c1cc(-c2ccccc2)nn1CC1CC(c2cccnc2)=NO1)N1CCOCC1` (stereo not drawn), the CPE inhibition was 0.185% (inactive).

`COC(=O)[C@@]12CCCCN1[C@H](c1ccc(-c3ccc(Cl)c(Cl)c3)cc1)[C@H]1C(=O)N(C)C(=O)[C@H]12`: the CPE inhibition was 26.6% (active).

As for `Cn1c(=NC(=O)c2ccccc2[N+](=O)[O-])sc2cc(S(C)(=O)=O)ccc21`, the CPE inhibition was 2.59% (inactive).

Take `CC(C)(C)[C@@H]1CCC(=O)N(CC[C@H](Sc2ccccc2)c2ccccc2)CC1`: the CPE inhibition is 1.54% (inactive).

Turning to `CC1CCC(=O)N(CCSc2ccccc2)CC1` (stereo not drawn), the CPE inhibition is 0.29% (inactive).

Take `Cc1ccc(NC(=O)CSc2nnc(CNC(=O)C34CC5CC(CC(C5)C3)C4)n2-c2ccc(F)cc2)cc1`: the CPE inhibition was 5.74% (inactive).

As to `Cn1cc([N+](=O)[O-])c(C(=O)Nc2ccn(C34CC5CC(CC(C5)C3)C4)n2)n1`, the CPE inhibition is 9.72% (active).

Consider `CCCc1nc2c(c(=O)c3ccccc3n2C)c(=O)n1C1CCCCCC1`, for which the CPE inhibition result is “inactive”.

In the case of `COC(=O)CCC(=O)NC(=S)Nc1ccc(S(=O)(=O)Nc2cc(OC)nc(OC)n2)cc1`, the CPE inhibition was 1.88% (inactive).

For `Cc1nn(-c2ccccc2)c(N2CCCC2)c1/C=N/NC(=S)Nc1ccccc1F`, the CPE inhibition was 13.2% (active).

For `CCOc1ccccc1NC(=S)N(Cc1cc2ccc(C)cc2[nH]c1=O)CC1CCCN1CC` (stereo not drawn), the CPE inhibition result is “inactive”.

As to `Cc1ccccc1OCCNC(=O)/C=C/c1ccccc1`, the CPE inhibition result is “inactive”.

Regarding `N#Cc1ccc(NC(=O)COC(=O)CCNS(=O)(=O)c2ccccc2)cc1`, the CPE inhibition result is “inactive”.

As for `O=C(O)c1ccc(NC(CSCc2ccccc2F)C(=O)O)c([N+](=O)[O-])c1` (stereo not drawn), the CPE inhibition result is “inactive”.

Consider `Cc1cc(C)nc(N/N=C/C2=C(N3CCOCC3)C(=C/c3ccccc3)/CC2)n1`, for which the CPE inhibition is 9.78% (active).

On to `CC(=O)c1ccc(NC(=O)CN2C(=O)/C(=C/C(C)=C/c3ccccc3)SC2=S)cc1`, for which the CPE inhibition is 0.22% (inactive).

With `Cc1ccc(C)c(OCC(=O)Nc2ccc(S(=O)(=O)Nc3ccccn3)cc2)c1`, the CPE inhibition is 0.235% (inactive).

Turning to `COc1cccc(SCc2noc(C(=O)NCCC(C)C)c2C(=O)NCCC(C)C)c1`, the CPE inhibition was 23% (active).

For `O=C(Cc1c[nH]c2ccccc12)NNC(=O)c1ccccc1`, the CPE inhibition is 0.335% (inactive).

With `Cc1ccc(N/N=C(\C#N)C(N)=S)c(C)c1`, the CPE inhibition was 4.94% (inactive).

In the case of `CC(C)NC(=O)/C(C#N)=C/c1cccc(NC(=O)c2ccccc2Cl)c1`, the CPE inhibition was 3.16% (inactive).

For the compound `CCN1C(=O)[C@H]2[C@@H](c3ccc(C)cc3)N3C(=O)N(c4ccccc4)C(=O)[C@@]3(CC)[C@H]2C1=O`, the CPE inhibition result was “inactive”.

With `CCOC(=O)c1c(NC(=S)Nc2ccc(OC)cc2)sc2c1CCC2`, the CPE inhibition entry was “inactive”.

For `Cc1c(C#N)c(N)nc2c3c(sc12)NC(=O)CC3c1ccc(Cl)cc1` (stereo not drawn), the CPE inhibition was 0.18% (inactive).

Take `O=C(CSCc1ccc([N+](=O)[O-])cc1)NC1CC1`: the CPE inhibition was 2.12% (inactive).

Take `COc1ccc(NC(=O)c2cc3c(s2)CCC(C)C3)cc1S(=O)(=O)N1CCOCC1` (stereo not drawn): the CPE inhibition was 16.7% (active).

On to `Cc1ccc(OCC(=O)Nc2cc(S(=O)(=O)N3CCCCC3)ccc2C)c([N+](=O)[O-])n1`, for which the CPE inhibition was 3.06% (inactive).

As for `c1cnc2cc(-c3ccsc3)ncc2c1`, the CPE inhibition is 0.12% (inactive).

Turning to `O=C(CSc1nnc(-c2n[nH]c3ccccc23)n1-c1ccccc1)Nc1ccccc1Cl`, the CPE inhibition is 19% (active).

For the compound `COC(=O)c1ccc(CSc2nnc(NC(=O)C3CC(=O)N(Cc4ccc(C)cc4)C3)s2)cc1` (stereo not drawn), the CPE inhibition was 0.19% (inactive).

On to `CN(C)c1ccc(N=Nc2ccccc2C(=O)OCC(=O)N2CCCCCC2)cc1`, for which the CPE inhibition is 1.56% (inactive).

On to `O=C(CSc1nc2ccccc2n1S(=O)(=O)c1cccc([N+](=O)[O-])c1)NCc1cccs1`, for which the CPE inhibition is 0.11% (inactive).

Take `Cn1c(C=O)c(C#CC(C)(C)O)c2ccccc21`: the CPE inhibition was 4.96% (inactive).

As to `Cn1cnnc1SC1c2cccc3cccc(c23)C1NS(=O)(=O)c1ccccc1` (stereo not drawn), the CPE inhibition was 0.485% (inactive).

As for `O=S(=O)(NC1CCCCC1Oc1ccccc1)c1ccccc1` (stereo not drawn), the CPE inhibition was 3.28% (inactive).

Take `COC(=O)c1sc2nc(C)cc(-c3ccccc3)c2c1N`: the CPE inhibition result is “inactive”.

In the case of `Cc1ccc(-n2c(SCC(=O)NCCN3C(=O)CSC3=O)nnc2-c2cccc(C)c2)cc1`, the CPE inhibition was 0.355% (inactive).

For `O=C(Cn1c(COc2ccccc2)nc2ccccc21)Nc1cc(Cl)ccc1Cl`, the CPE inhibition is 5.49% (inactive).

For `Cc1ccc(NC(=O)c2ccc(NCCN)c([N+](=O)[O-])c2)cc1Cl`, the CPE inhibition was 0.22% (inactive).
